# Assay results published in PubChem BioAssay.
# The source made the active and inactive calls.
# Assays:
# [1] = tested on: Plasmodium falciparum Sir2 (PF13_0152, Sir2A); assay: Plasmodium falciparum Sir2A binding compounds – biochemical, small-molecule microarray, 635 nm fluorescence, primary screen (AID 1098); conditions: fluorescence 635 nm, higher = more signal;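 also: score merges spot fluorescence intensity with its signal-to-noise ratio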
# [2] = probe aDKK1 binding to arrayed compounds – biochemical, biotinylated probe, 635/667 nm fluorescence, primary screen (AID 1099); conditions: small-molecule microarray, higher = more signal;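 also: score merges 667nm spot fluorescence with signal to noise across triplicate slides; reference of the scale not given here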
# [3] = probe aCHRDL2 binding to arrayed compounds – biochemical, biotinylated probe, 635/667 nm fluorescence, primary screen (AID 1100); conditions: small-molecule microarray, higher = more signal
# [4] = change in splice reporter luminescence, either direction, cell-based, HEK293, spliceosome inhibition project, primary screen (AID 1101); conditions: HEK293 splicing luciferase reporter, 24 h, higher = more signal, called active from +8 up or from −8 down;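 also: HEK293 cells carrying a splicing-competent luciferase reporter gene; test concentration not given here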
# [5] = molecular target: Fibroblast growth factor 10 (Homo sapiens) (UniProt O15520); assay: compounds binding fibroblast growth factor 10 – biochemical, small-molecule microarray, 635 nm fluorescence, primary screen (AID 1102); conditions: FGF10 binding, fluorescence 635 nm, higher = more signal
# Fibroblast growth factor 10 (Homo sapiens), sequence (O15520 whole entry, looked up): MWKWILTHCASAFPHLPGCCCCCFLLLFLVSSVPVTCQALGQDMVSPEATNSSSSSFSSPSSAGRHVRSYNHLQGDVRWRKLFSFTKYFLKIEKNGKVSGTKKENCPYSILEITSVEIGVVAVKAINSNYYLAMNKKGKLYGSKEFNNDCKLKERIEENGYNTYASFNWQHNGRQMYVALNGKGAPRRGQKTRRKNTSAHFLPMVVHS
# [6] = tested on: glycogen synthase kinase-3 (GSK3A per assay name; protocol says GSK3B); assay: compounds binding glycogen synthase kinase-3 – biochemical, small-molecule microarray, 635 nm fluorescence, GSK3A, primary screen (AID 1103); conditions: fluorescence 635 nm, higher = more signal; also: the record names both GSK3A and GSK3B
# [7] = molecular target: Epidermal growth factor receptor (Homo sapiens) (UniProt P00533); assay: compounds binding epidermal growth factor receptor – biochemical, small-molecule microarray, 635 nm fluorescence, primary screen (AID 1104); conditions: EGFR binding, higher = more signal;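 also: score merges 667 nm emission intensity with spot signal to noise over triplicate slides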
# Epidermal growth factor receptor (Homo sapiens), sequence (P00533 whole entry, looked up): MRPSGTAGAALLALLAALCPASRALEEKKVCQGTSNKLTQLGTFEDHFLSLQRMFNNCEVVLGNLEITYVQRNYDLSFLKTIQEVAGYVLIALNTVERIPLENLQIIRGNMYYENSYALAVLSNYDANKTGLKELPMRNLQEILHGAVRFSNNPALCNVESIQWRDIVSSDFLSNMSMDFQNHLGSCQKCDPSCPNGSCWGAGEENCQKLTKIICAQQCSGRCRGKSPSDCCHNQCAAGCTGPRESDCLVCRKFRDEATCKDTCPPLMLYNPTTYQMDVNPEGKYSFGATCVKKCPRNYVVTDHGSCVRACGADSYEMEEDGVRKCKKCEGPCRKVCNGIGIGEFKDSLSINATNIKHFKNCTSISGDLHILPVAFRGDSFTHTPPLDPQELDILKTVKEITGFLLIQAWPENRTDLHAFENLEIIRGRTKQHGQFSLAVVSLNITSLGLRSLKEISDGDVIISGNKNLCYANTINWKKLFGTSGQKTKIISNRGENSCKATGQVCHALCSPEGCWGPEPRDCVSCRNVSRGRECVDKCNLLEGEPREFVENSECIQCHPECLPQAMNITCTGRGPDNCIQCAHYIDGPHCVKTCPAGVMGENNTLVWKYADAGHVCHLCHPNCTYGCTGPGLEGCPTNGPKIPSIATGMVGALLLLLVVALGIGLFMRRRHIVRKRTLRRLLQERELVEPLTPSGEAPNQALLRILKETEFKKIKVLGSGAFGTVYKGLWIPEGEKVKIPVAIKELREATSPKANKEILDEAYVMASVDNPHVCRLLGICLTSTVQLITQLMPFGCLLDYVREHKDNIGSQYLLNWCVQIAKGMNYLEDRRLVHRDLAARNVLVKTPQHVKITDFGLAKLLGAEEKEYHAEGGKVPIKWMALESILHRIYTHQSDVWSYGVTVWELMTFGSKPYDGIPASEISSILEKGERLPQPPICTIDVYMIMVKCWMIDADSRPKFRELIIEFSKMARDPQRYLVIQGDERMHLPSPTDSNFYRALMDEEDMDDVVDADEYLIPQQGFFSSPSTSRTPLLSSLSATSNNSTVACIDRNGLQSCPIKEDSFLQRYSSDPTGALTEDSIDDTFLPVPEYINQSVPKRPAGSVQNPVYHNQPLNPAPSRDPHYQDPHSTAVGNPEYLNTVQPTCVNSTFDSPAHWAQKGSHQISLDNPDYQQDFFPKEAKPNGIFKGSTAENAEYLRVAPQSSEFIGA
# [8] = molecular target: Follistatin-related protein 3 (Homo sapiens) (UniProt O95633); assay: compounds binding follistatin-related protein 3 – biochemical, small-molecule microarray, 635 nm fluorescence, primary screen (AID 1105); conditions: FSTL3 binding, higher = more signal;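 also: score merges emission near 667 nm and signal to noise per printed spot across three slides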
# Follistatin-related protein 3 (Homo sapiens), sequence (O95633 whole entry, looked up): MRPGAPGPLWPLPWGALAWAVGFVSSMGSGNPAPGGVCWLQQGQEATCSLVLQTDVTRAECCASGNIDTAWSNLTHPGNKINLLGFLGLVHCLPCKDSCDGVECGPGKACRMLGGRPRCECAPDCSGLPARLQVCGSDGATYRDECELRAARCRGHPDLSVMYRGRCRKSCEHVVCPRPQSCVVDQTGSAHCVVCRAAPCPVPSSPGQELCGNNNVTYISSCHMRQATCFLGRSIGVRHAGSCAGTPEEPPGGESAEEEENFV
# [9] = molecular target: Dickkopf-related protein 1 (Homo sapiens) (UniProt O94907); assay: small molecules binding DKK1 protein – biochemical, small-molecule microarray, 635 nm fluorescence scan, primary screen (AID 1106); conditions: higher = more signal;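 also: score merges emission near 667 nm with signal to noise over three replicate slides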
# Dickkopf-related protein 1 (Homo sapiens), sequence (O94907 whole entry, looked up): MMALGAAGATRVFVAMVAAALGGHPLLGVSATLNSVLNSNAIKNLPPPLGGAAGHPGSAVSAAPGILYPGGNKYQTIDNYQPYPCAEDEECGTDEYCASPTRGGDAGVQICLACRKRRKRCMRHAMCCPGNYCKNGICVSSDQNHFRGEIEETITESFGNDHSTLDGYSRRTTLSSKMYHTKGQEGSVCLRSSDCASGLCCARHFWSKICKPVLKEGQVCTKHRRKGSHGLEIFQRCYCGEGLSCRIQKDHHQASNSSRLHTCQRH
# [10] = tested on: Inhibin beta A chain (activin A); assay: small molecules binding activin A – biochemical, small-molecule microarray, 635 nm fluorescence scan, primary screen (AID 1107); conditions: INHBA, higher = more signal;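 also: mouse activin A protein probed at 4.33 µg/mL on printed slides; score merges bound-protein fluorescence near 667 nm with spot signal-to-noise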
SMILES,composite z-score [1],composite z-score [2],composite z-score [3],z-score [4],composite z-score [5],composite z-score [6],composite z-score [7],composite z-score [8],composite z-score [9],composite z-score [10]
NC(=O)NCC#Cc1ccc2c(c1)[C@]1(C(=O)N2)[C@H](c2ccc(O)cc2)N2[C@H](c3ccccc3)[C@H](c3ccccc3)OC(=O)[C@H]2[C@@H]1C(=O)Nc1nc2ccccc2s1,0.836,0.645,0.985,1.11 (inactive),1.25,0.0394,0.581,1.05,0.666,1.17
CC(C)(C)OC(=O)CC[C@]1(C(=O)NCCN2CCOCC2)N=C(c2ccc(OCCCO)cc2)O[C@H]1c1ccccc1,1,0.214,0.93,0.66 (inactive),-0.426,-1.04,-0.174,-0.713,-1.02,0.992
CC(C)N1CC=CC23O[C@@H]4C=CCCOC(=O)C4[C@H]2C(=O)N(CCO)[C@@H]3C1=O (stereo not given in full),0.154,-0.377,-0.0034,-1.22 (inactive),0.107,-0.504,-0.458,-0.762,-0.155,-0.101
C[n+]1ccc(CCCO)cc1,0.365,-0.0442,0.0977,-0.164 (inactive),0.113,-0.262,-0.455,0.0584,0.457,1.57
C=CC1c2cc(O)c(OC)cc2CCN1Cc1sc2ccccc2c1Cl (stereo not given),1.29,0.284,1.25,-1.4 (inactive),0.504,0.112,-0.163,0.847,0.153,1.55
C=CC[C@@]12N=C(c3ccc(OCCCO)cc3)O[C@@H]1c1ccccc1N(CCS(=O)(=O)c1ccccc1)C2=O,1.22,-0.183,0.269,-2.49 (inactive),0.397,1.28,0.272,1.19,0.571,1.23
CC(C)C(O)C1C=CC2C(=O)N(C)C(=O)C2N1N(c1ccccc1)c1ccccc1 (stereo not given),1.09,0.185,0.972,1.06 (inactive),-0.879,-1.5,-0.381,-0.49,-1.07,1.7
CN(C)CCCN1C(=O)[C@@]2(c3ccc([N+](=O)[O-])cc3)CC(=O)N(CC34CC5CC(CC(C5)C3)C4)[C@@H]2c2ccc(CO)cc21,1.68,1.83,0.543,0.626 (inactive),-0.173,0.443,-0.708,-0.116,-0.482,0.144
C=CCN1C(=O)[C@@]2(CCC(=O)OC(C)(C)C)N=C(c3ccc(OCCCO)cc3)O[C@H]2c2ccccc21,1.25,0.549,1,0.0157 (inactive),0.0195,1.13,0.217,0.792,0.116,1.4
COc1ccc([Si](C)(C)[C@@H]2[C@@H](CC(=O)N3CCC[C@H]3CO)O[C@]3(C(=O)N(Cc4ccc(N5C(=O)c6cccc7cccc5c67)cc4)c4ccccc43)[C@H]2C)cc1,1.56,-0.184,-0.2,-1.11 (inactive),1.38,1.29,0.564,1.06,0.587,0.231
CCOC(=O)C[C@H]1[C@H](OC(=O)Cc2ccc3c(c2)OCO3)[C@@H](NC(=O)C2CCCCC2)c2cc(OCCCO)ccc2N1C(=O)c1ccc2ccccc2n1,0.774,0.034,-0.529,-1.49 (inactive),1.47,0.72,0.713,1.18,1.65,0.0341
COc1ccc(C(O)C2C=CC3C(=O)N(C)C(=O)C3N2N2CCCCC2)cc1 (stereo not given),1.23,0.297,0.378,1.33 (inactive),0.632,1.09,0.579,0.306,0.224,1.31
Cc1ccc(C(C)CC(O)C2C=CC3C(=O)N(c4ccccc4)C(=O)C3N2Nc2ccc(C(C)C)cc2)o1 (stereo not given),0.938,1.14,1.37,1.46 (inactive),0.545,0.777,0.17,0.679,-0.252,1.13
CC(C)(C)N1CC=CC23O[C@@H]4C=CCOC(=O)[C@@H]4[C@H]2C(=O)N(CCCO)[C@@H]3C1=O (stereo not given in full),1.43,-0.451,0.726,-1.28 (inactive),-1.3,-1.13,-1.66,-1.69,-1.26,0.301
Cc1ccc(S[C@]2(C(=O)NCC(F)(F)F)CC(=O)N(Cc3ccccc3)[C@@H]2c2ccc(CO)cc2)cc1,1.54,0.382,0.767,-0.676 (inactive),-0.409,-0.507,-0.938,-0.763,-1.32,-0.0219
CCOC(=O)C1=CC[C@@H](c2cc(Cl)ccc2Cl)N(S(=O)(=O)c2ccc(C)cc2)[C@H]1c1ccc(OC)cc1,0.391,0.987,1.13,-0.381 (inactive),0.462,-0.239,-0.36,-0.0732,-0.295,1.56
COc1cc2c(cc1OC)CN(C(=O)[C@H]1[C@@H]3C(=O)O[C@@H](c4ccccc4)[C@@H](c4ccccc4)N3[C@@H](c3ccc(OCCO)cc3)[C@]13C(=O)Nc1ccc(C#CCCO)cc13)CC2,0.903,-0.269,0.33,-0.296 (inactive),1.4,1.29,0.292,1.37,0.167,0.813

SMILES,composite z-score [1],composite z-score [2],composite z-score [3],z-score [4],composite z-score [5],composite z-score [6],composite z-score [7],composite z-score [8],composite z-score [9],composite z-score [10]
COc1ccc(C#Cc2ccc3c(c2)[C@]2(C(=O)N3)[C@H](C(=O)N3CCc4cc(OC)c(OC)cc4C3)[C@H]3C(=O)O[C@H](c4ccccc4)[C@H](c4ccccc4)N3[C@@H]2c2ccc(O)cc2)cc1,0.822,-0.29,-0.178,-0.00287 (inactive),0.851,1.29,0.537,0.957,0.513,-0.214
CC(=O)n1cc(C(O)C2C=CC3C(=O)N(c4ccccc4)C(=O)C3N2Nc2ccccc2)c2ccccc21 (stereo not given),0.454,1.81,1.52,-1.22 (inactive),0.833,-0.669,0.444,1.19,0.325,1.93
COCCOC(=O)N1C(=O)[C@@]2(c3cc(C#CC4(O)CCCCCC4)ccc31)[C@H](C(N)=O)[C@H]1C(=O)O[C@H](c3ccccc3)[C@H](c3ccccc3)N1[C@@H]2c1ccccc1OCCO,1.28,0.919,-0.423,-1.96 (inactive),1.15,1.3,0.639,1.16,0.974,-0.505
CN(C)CCCNC(=O)[C@@]1(C)c2ccccc2C(=O)N(Cc2cc(C(F)(F)F)cc(C(F)(F)F)c2)[C@H]1c1ccc(CO)cc1,1.01,0.202,0.0634,-1.24 (inactive),-0.753,-0.477,-1.9,-1.14,-0.992,-1.34
CN1C(=O)C2C=CC(C(O)Cc3ccccc3)N(N(c3ccccc3)c3ccccc3)C2C1=O (stereo not given),0.86,0.46,0.733,0.653 (inactive),0.812,-0.227,-0.567,-0.068,-0.303,0.864
CC(C)NC(=O)[C@@]1(C)c2ccccc2C(=O)N(C(C)C)[C@H]1c1ccc(CO)cc1,1.58,-0.123,0.925,0.0862 (inactive),-1.09,-0.643,-1.68,-0.673,-1.81,-1.53
C=C[C@H](COC(C)=O)NS(=O)(=O)c1ccc(Br)cc1,0.786,-0.247,-0.272,0.485 (inactive),-0.28,-0.384,0.141,0.128,0.516,0.294
NCCCCCCNC(=O)[C@@H]1C[C@@H]2C(=O)N3CCC[C@H]3C(=O)N2[C@@H]1c1ccc(O)cc1,1.27,0.0265,0.0978,0.364 (inactive),1.01,1.3,0.235,0.318,1.02,0.123
O=C(CCCCCCC(=O)Nc1ccccc1)N/N=C/c1ccccc1,0.45,-0.176,-0.311,-0.519 (inactive),-0.136,-0.401,0.0504,-0.41,0.328,0.18
COc1ccc(NN2C(C(O)c3ccco3)C=CC3C(=O)N(C4CCCCC4)C(=O)C32)cc1 (stereo not given),1.39,0.456,0.689,0.157 (inactive),1.35,1.32,0.423,1.49,0.0006,0.725
C=C(COC)/C(=C/C[C@@H](OC(=O)c1ccncc1)c1ccc(CO)o1)c1cnc2ccccc2c1,1.06,-0.182,-0.386,0.773 (inactive),1.59,1.35,1.59,1.57,1.2,1.87
CC[C@H]1C2=C3C(CC[C@H]4C(OCc5ccc(F)cc5C(F)(F)F)OC[C@](C)([C@@H]34)N(C(=O)OC(C)(C)C)C2)C2COC(=O)OCC21 (stereo not given in full),0.282,0.817,1.12,-0.499 (inactive),-0.0217,0.737,0.128,0.719,-1.02,1.06
C=C(CCCC)C(=O)CC[C@@H](OC(=O)c1cccnc1)c1ccccc1OCCO,0.996,-0.0709,0.515,4.97 (inactive),0.341,-0.164,-0.183,0.296,-0.265,1.16
C=C(/C=C/CNS(=O)(=O)c1ccc(C)cc1)[C@H](O)[C@H]1CCCN1S(=O)(=O)c1ccccc1[N+](=O)[O-],0.61,0.0684,0.0163,-0.112 (inactive),0.582,0.139,0.669,0.998,0.727,0.809
COc1cc2c(cc1OC)CN(C(=O)[C@H]1[C@@H]3C(=O)O[C@@H](c4ccccc4)[C@@H](c4ccccc4)N3[C@@H](c3ccc(OCCO)cc3)[C@]13C(=O)Nc1ccc(C#CC4(O)CCCCCC4)cc13)CC2,1.09,1.59,0.623,0.415 (inactive),1.12,1.31,1.02,1.33,1.31,1.07
C=CC[C@H](OC(=O)Nc1ccc(OC)cc1)c1ccc(O)c2ccccc12,1.24,0.121,0.0255,3.32 (inactive),0.82,1.29,0.547,1.26,0.92,1.05
